Screening results deposited in PubChem BioAssay by National Center for Advancing Translational Sciences (NCATS).
Compounds with a hit are over-represented: about 1.7% of the library has one in this group of screens.
GLP1R cytotox – qHTS of GLP-1 Receptor Inverse Agonists: Cytotox Screen | Potency, µM (top dose mostly 38.3 µM), actives largely listed as inhibitors | AID 624418, 2012 | hit rate 0.13% among 410,000 | HEK293 cAMP-luciferase reporter cells, luminescence, 24 h;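 note: loss of luciferase light is scored as toxicity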
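Quantitative HTS format, 1536 wells, 200 cells/uL seeded. Compounds: 23 nL, 24 h, 37 °C. Detection: luciferase reagent, luminescence at 12 min RT; decreased signal taken as cytotoxic.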
GLP1R ag – qHTS of GLP-1 Receptor Agonists | Glucagon-like peptide 1 receptor (Homo sapiens), P43220 | HEK293 GLP-1R CRE-luciferase, luminescence, 4-6 h; cells express a hypersensitive GLP-1R form | Potency, µM (top dose mostly 45.6 µM), usual class: activators | hit rate 0.007% among 380,000 | AID 624172, 2012
Target sequence (P43220 whole entry, looked up): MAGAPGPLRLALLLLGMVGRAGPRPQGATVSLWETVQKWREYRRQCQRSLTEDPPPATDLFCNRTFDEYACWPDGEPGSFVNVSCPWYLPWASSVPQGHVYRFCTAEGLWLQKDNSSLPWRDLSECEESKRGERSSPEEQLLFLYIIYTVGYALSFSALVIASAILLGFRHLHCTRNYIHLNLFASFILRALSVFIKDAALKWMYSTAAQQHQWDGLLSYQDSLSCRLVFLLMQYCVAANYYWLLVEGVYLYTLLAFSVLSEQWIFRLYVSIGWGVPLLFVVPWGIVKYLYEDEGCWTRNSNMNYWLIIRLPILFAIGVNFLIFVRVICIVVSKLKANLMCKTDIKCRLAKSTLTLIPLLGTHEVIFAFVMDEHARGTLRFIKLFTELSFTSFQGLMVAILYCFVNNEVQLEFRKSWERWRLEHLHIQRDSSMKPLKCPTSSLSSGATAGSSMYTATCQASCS
GLP1R inv ag – qHTS of GLP-1 Receptor Inverse Agonists (Inhibition Mode); Glucagon-like peptide 1 receptor (Homo sapiens), P43220; HEK293 GLP-1R CRE-luciferase, luminescence, 24 h; GLP-1R form is constitutively active; Potency, µM (top dose mostly 38.3 µM), hits mostly inhibitors; hit rate 1.6% among 410,000; note: nearly all actives have a fitted effect of over 55% in size
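HEK293 cells stably co-expressing a cAMP-responsive luciferase reporter and constitutively active GLP-1R were seeded, incubated 12 h, then exposed to compounds for 24 h at 37 C. Luminescence was read 12 min after detection reagent; inverse agonists lower signal.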
Each line names hits and unclear results; the compound was inactive in the other large screens. Calls come from the whole dose curve; as a rule, active = well fitted curve in the direction sought with a large enough effect; inconclusive = small, poorly fitted or top-dose-only effect, or another doubt; inactive = no such curve, though single readings can be large; an effect the other way counts as inactive or inconclusive.

CCOc1cc(/C=C2\SC(=Nc3ccc(CC)cc3)NC2=O)ccc1OCC(=O)O	none
COc1ccc(C(=O)NC(=S)Nc2ccccc2N2CCCCC2)cc1[N+](=O)[O-]	GLP1R cytotox inconclusive, GLP1R inv ag 1.12µM
CCCCNc1cccc2c1S(=O)(=O)N(CCCC)CC(COCc1ccccc1)O2 (stereo not drawn)	GLP1R inv ag inconclusive
CCc1ccccc1N(CC)C(=O)c1cc2c(s1)-c1ccccc1OC2	GLP1R inv ag 10µM
Cc1cc(=O)n(CC(=O)N2CCCCC2)c2c1c(C)nn2C	none (no result: GLP1R ag)
Cc1ccc(Cl)cc1NC(=O)COC(=O)CC(C)(C)CC1=NS(=O)(=O)c2ccccc2N1	GLP1R inv ag inconclusive
Cc1ccc(S(=O)(=O)N2C[C@H]3[C@H]4C(=O)N(c5ccccc5)C(=O)[C@H]4C[C@H](OC(=O)Nc4c(C)noc4C)[C@@]3(O)C2)cc1	none
COc1ccc(/C=N/Nc2ncnc3sc(C)c(C)c23)cc1	GLP1R cytotox inconclusive, GLP1R inv ag 8.9µM
C[C@H](CO)N1C[C@H](C)[C@H](CN(C)Cc2ccc(Oc3ccccc3)cc2)Oc2cc(Br)ccc2S1(=O)=O	GLP1R inv ag inconclusive
Cc1cc(C)nc(OC(C(=O)O)C(OCc2ccccc2)(c2ccccc2)c2ccccc2)n1 (stereo not drawn)	GLP1R inv ag inconclusive
CCCNC(=O)C1(C)CCN(C(=O)COCc2ccccc2)C1 (stereo not drawn)	none
CCOc1cc(CNCc2ccccc2)ccc1OCc1ccc(Cl)cc1	GLP1R cytotox inconclusive, GLP1R inv ag 11µM
O=C(NC12CC3CC(CC(C3)C1)C2)N1CCN(c2ccccc2)CC1	GLP1R inv ag inconclusive
O=C(COC(=O)CNC(=O)c1ccccc1)Nc1ccc(F)c([N+](=O)[O-])c1	none
CC(C)Oc1ccc(S(=O)(=O)N2CCCCC2)cc1NC(=O)C1=COCCO1	GLP1R inv ag inconclusive
O=C(NCCN1CCC(n2c(=O)[nH]c3ccccc32)CC1)c1cccs1	none
CC(C)CCc1noc(CN(C)CC2CCN(Cc3ccccc3)CC2)n1	none
CN(Cc1nccn1C)C(=O)c1ccc(OC2CCN(CCc3ccccc3)CC2)cc1	none
O=C(COC(=O)Cc1c[nH]c2ccccc12)Nc1cccc(Br)c1	none
CCOc1ccc(S(=O)(=O)N2CCCCC2)c2ccccc12	GLP1R inv ag 10µM
C/C(=N\Nc1nc(N2CCOCC2)nc(N2CCOCC2)n1)c1cccs1	none
CCOC(=O)c1ccc(NC(=O)C(=O)NCc2ccco2)cc1	none
O=C(Nc1cccc(C(F)(F)F)c1)c1ccc2snnc2c1	none
CCC1(CC)NC(=O)N(CC(=O)Nc2ccc(C)cc2C)C1=O	none
C[C@H](NC(=O)c1nc[nH]c1C(=O)N[C@@H](CCCCNC(=O)OC(C)(C)C)C(=O)OC(C)(C)C)C(=O)OC(C)(C)C	GLP1R inv ag 10µM
Cc1ccc(C23CC4CC(CC(NC(=O)N5CCN(C)CC5)(C4)C2)C3)cc1	GLP1R inv ag inconclusive
CN1C(CSCC(F)(F)F)Nc2cc(Cl)c(S(N)(=O)=O)cc2S1(=O)=O (stereo not drawn)	none (no result: GLP1R cytotox, GLP1R inv ag)
C/C(=C\C(=O)c1ccc(Br)cc1)NNC(=O)c1ccc(O)cc1	GLP1R cytotox inconclusive, GLP1R inv ag 4.5µM
Cc1sc2ncnc(SC(C)C(=O)N3c4ccccc4Sc4ccccc43)c2c1C (stereo not drawn)	GLP1R inv ag 8.9µM
CC(C)CC(NS(=O)(=O)c1ccccc1)C(=O)O (stereo not drawn)	none
CC(=O)c1sc2c(c1OC(=O)c1ccc(Cl)cc1Cl)c(=O)n(-c1ccccc1)c(=S)n2-c1ccccc1	GLP1R inv ag 7.9µM
Cc1ccccc1OCCCCCCN1CCNCC1	GLP1R inv ag 2.2µM
COc1ccc(-c2nc3c(C#N)c[nH]n3c2NC2CCCC2)c(OC)c1	none (no result: GLP1R ag)
CCOC(=O)c1cc(-c2ccccc2)n(CCC(=O)Nc2cc(C)cc(C)c2)c1C	GLP1R inv ag inconclusive (no result: GLP1R ag)
Cc1ccc(Cn2c(CO)cnc2SCC(=O)Nc2ccc(C)c(Cl)c2)cc1	GLP1R inv ag 13µM (no result: GLP1R ag)
CSc1nc(O)c(C(c2cccc([N+](=O)[O-])c2)c2c(O)nc(SC)[nH]c2=O)c(=O)[nH]1	none
CCCCCC[n+]1c(-c2ccccc2)csc1Nc1ccccc1	GLP1R inv ag 2.2µM
CNCc1c(OCc2ccccc2)ccc2ccccc12	GLP1R inv ag inconclusive
CCC(C(=O)Nc1cc(F)ccc1F)n1nc(C)c2c(C)n(-c3ccc(C)cc3)nc2c1=O (stereo not drawn)	GLP1R inv ag 10µM
CS(=O)(=O)Nc1ccc(-c2ccc3nccn3c2)cc1	none
O/N=C(\Cn1ccnc1)c1ccccc1	none
CCN(CC)c1ccc(NC(=O)C2CCCC2)cc1	none
COc1ccccc1C(=O)N(CCC1CCCN1C)c1nc2ccccc2s1 (stereo not drawn)	GLP1R inv ag 3.5µM
CCOC(=O)c1cnc2c(Cl)c(Cl)ccc2c1N1CCN(C)CC1	GLP1R cytotox inconclusive, GLP1R inv ag inconclusive
Cc1ccc(C(C)C)cc1OCCOCCN1CCCC1	GLP1R inv ag 7.94µM
CC(C)Cc1nc(N2CCN(C(=O)c3ccco3)CC2)c(C#N)c2c1CCCC2	GLP1R inv ag 8.9µM
CCOc1ccccc1NC(=O)c1cc(SC)ccc1Cl	GLP1R inv ag inconclusive
Cc1cc2cc(CNC(=S)Nc3ccc(OC(F)F)cc3)ccc2[nH]1	GLP1R inv ag inconclusive
CCN(CC)CCC(c1ccc(OC)cc1)c1c(O)cc(OC)cc1OC (stereo not drawn)	GLP1R inv ag inconclusive
CC(C)c1ccccc1-n1c(SCC(=O)N2CCc3ccccc3C2)nc2ccccc2c1=O	GLP1R inv ag 10µM
O=C(Nc1cccc(O)c1)c1cc(-c2ccc3c(c2)OCO3)on1	GLP1R inv ag 10µM
CC(C)CCC1(CCNC(C)c2cccs2)CCOC(C)(C)C1 (stereo not drawn)	GLP1R inv ag 7.08µM
COc1cc2[nH]c(=O)n(CCCC(=O)N3CCN(c4cccc(C(F)(F)F)c4)CC3)c(=O)c2cc1OC	none
COc1ccc(C(=O)Nc2cccc(C(=O)NCc3ccco3)c2)cc1	GLP1R inv ag inconclusive
COc1ccc(C(=O)C2CCCN(Cc3cc(C)c(O)c(C)c3)C2)c(OC)c1 (stereo not drawn)	GLP1R inv ag 4.47µM
Cc1noc(/C=C/c2ccccc2F)c1S(=O)(=O)N1CCC(C(=O)NCc2ccco2)CC1	none (no result: GLP1R ag)
CCN(CC)CC(=O)NC12CC3CC(CC(C3)C1)C2	none
Cc1ccc(-n2nnnc2SCCNS(=O)(=O)c2ccccc2)cc1C	GLP1R inv ag 11.2µM
CC(C)[C@H](NC(=O)c1ccco1)C(=O)Nc1ccc(N2CCCCCC2)cc1	none
CCCCCCCCN1[C@@H](CC(=O)OCC)c2ccc(C(F)(F)F)cc2S1(=O)=O	GLP1R inv ag 10µM
S=C1NCCc2ccc(Cl)cc2C1c1ccccc1Cl (stereo not drawn)	GLP1R cytotox inconclusive, GLP1R inv ag inconclusive
CCOC(=O)CC(=O)CSc1nc2c(sc(=S)n2-c2ccc(OCC)cc2)c(=O)[nH]1	GLP1R inv ag inconclusive
Cc1ccc(Nc2nc3ccccc3s2)cc1	none
